# Laboratory results taken from PubChem BioAssay (NCATS).
# Several values for one entry are separate records, joined by “and”; a condition that tells them apart may be missing. Equal values may be shown once. Records with an inconclusive call do not appear. Activity calls are given as the source filed them. Calls follow the shape of the dose curve; as a rule, active = well fitted curve in the direction sought with a large enough effect; inconclusive = small, poorly fitted or top-dose-only effect, or another doubt; inactive = no such curve, though single readings can be large or run the other way.
# Assay: qHTS Assay for Identifying Gametocytocidal Compounds (AID 743244);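 as to max response: actives lower the fluorescent signal which means gametocytes are killed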
# Details: P. falciparum 3D7 stage III-V gametocytes, alamarBlue, 72 h; max response: active compounds read low
# Description: Malaria cases and deaths have dropped 50% in 29 countries since 2000 due to the combined effects of long-lasting insecticidal bednets, indoor residual spraying, and artemisinin-based combination therapies (ACTs). This success has raised hopes for malaria eradication and consequently stimulated interest in developing new reagents that block gametocyte transmission such as novel and safe gametocytocidal drugs. However, previous drug development efforts have focused primarily on the asexual parasites that cause symptoms, but not malaria transmission. Consequently, patients can remain infectious for weeks after the clearance of asexual parasites and clinical symptoms. To be transmitted from person to person via a mosquito, the parasites must switch from asexual to sexual development and produce male and female gametocytes. Malaria gametocytes consist of five stages (I, II, III, IV and V). The late stage gametocytes (III, IV and V) are difficult to be cultured in vitro and the long lifespan of mature gametocytes allows them being transmitted from host to mosquitoes unless they are completely eliminated by gametocytocidal agents. To identify gametocytocidal compounds which are capable of killing late stage P. falciparum gametocytes, a high throughput gametocyte viability assay was employed. This assay uses oxidoreduction indicator, alamarBlue, as a general measure of metabolic activity of gametocytes. Within live cells, the nonfluorescent resazurin is reduced to resorufin, a bright red fluorescence dye. Fluorescence decreases upon treatment of gametocytocidal compounds. P. falciparum gametocyte (3D7 strain) was used in this study.
# The 1536-well gametocycidal viability assay was based on the previous method of Tanaka et al. Stage III-V gametocytes were tested against three compound libraries, including 4265 compounds from NCGC pharmaceutical collection, 400 from Malaria Box library, and 550 from an internal collection of kinase inhibitors. Briefly, 2.5 ul/well incomplete medium was dispensed into each well of 1,536-well plates using the Multidrop Combi followed by 23 nl compound transferring using the NX-TR Pintool (WAKO Scientific Solutions, San Diego, CA). Then, 2.5 ul/well of gametocytes was dispensed with a seeding density of 20,000 cells/well using the Multidrop Combi. The assay plates were incubated for 72 h at 37C with 5% CO2. After addition of 5 ul/well of 2X AlamarBlue dye (Life Technologies, cat. no. DAL1100), the plates were incubated for 24 h at 37C with 5% CO2 and then were read in a fluorescence detection mode (Ex = 525 nm, Em = 598 nm) on a ViewLux plate reader (PerkinElmer).
# % is scaled to controls: 0 for no effect and ±100 for the full control effect; potency is read from the fitted curve at half-maximal effect.
Compound,max response,Potency
OC1CCCCC1N1CCC(c2ccccc2)CC1 (stereo not given),6.56% (inactive),–
CC(=O)O[C@H]1CC[C@H]2[C@@H]3CCC4=CC(=O)CCC4=C3C=C[C@]12C,5.16% (inactive),–
C=CCC1(C(C)CCC)C(=O)N=C(S)NC1=O (stereo not given),-3.05% (inactive),–
Nc1ccc(CCN2CCN(c3cccc(C(F)(F)F)c3)CC2)cc1,14.5% (inactive),–
N[C@@]1(C(=O)O)CC[C@@H](C(=O)O)C1,13.5% (inactive),–
C[N+]1(C)[C@@H]2CC[C@H]1CC(OC(=O)c1c[nH]c3ccccc13)C2 (stereo not given in full),8.77% (inactive),–
CCC(C)(S(=O)(=O)CC)S(=O)(=O)CC,7.4% (inactive),–
COc1cc2c(cc1OC)[C@@]13CCN4CC5=CCO[C@H]6CC(=O)N2[C@H]1[C@H]6[C@H]5C[C@H]43,18.6% (inactive),–
CN1CCc2cccc(Cl)c2CC1,33.5% (inactive),–
O=C1C=C2C=C[C@@H]3C[C@@]2(O1)[C@H]1CCCCN31,–,7080 nM (active)
COC(=O)[C@@H]1[C@H]2CC[C@@H](C[C@H]1OC(=O)c1ccccc1)N2C,5.25% (inactive),–
CCN1C[C@]2(COC)[C@H](O)C[C@H](OC)[C@@]34[C@@H]5C[C@@]6(O)[C@H](OC(=O)c7ccccc7)[C@@H]5[C@@](OC(C)=O)([C@@H]([C@H](OC)[C@H]23)[C@@H]14)[C@@H](O)[C@@H]6OC,-5.96% (inactive),–
CCC(=O)O[C@]1(c2ccccc2)CCN(C)C[C@H]1C,-3.07% (inactive),–
CCCN(CCC)CCc1ccc(O)c(O)c1,12.9% (inactive),–
C[C@@H]([C@H](O)c1ccccc1)N(C)C,8.71% (inactive),–
CCCN1CCc2cccc3c2[C@H]1Cc1ccc(O)c(O)c1-3,–,2820 nM (active)
C=CCN1CC[C@]23c4c5ccc(O)c4O[C@H]2[C@@H](O)C=C[C@H]3[C@H]1C5,2.17% (inactive),–
NC(=O)COc1c(F)cc(SCCNS(=O)(=O)c2ccccc2)cc1F,9.54% (inactive),–
C=CCN1CC[C@]23c4c5ccc(O)c4O[C@@H]2/C(=N/N=C2\CC[C@@]4(O)C6Cc7ccc(O)c8c7[C@@]4(CCN6CC=C)[C@@H]2O8)CC[C@@]3(O)C1C5,–,1000 nM (active)
COc1ccc2c(c1)c(CCN1CCOCC1)c(C)n2C(=O)c1cccc(Cl)c1Cl,23.8% (inactive),–

Compound,max response,Potency
O=c1[nH]c(=O)n(Cl)c(=O)n1Cl,6.71% (inactive),–
COCC(C)N(C(=O)CCl)c1c(C)csc1C (stereo not given),-1.03% (inactive),–
O=[N+]([O-])c1ccc(F)c([N+](=O)[O-])c1,6.65% (inactive),–
C[C@H]1CCC[C@H](O)CCCCCc2cc(O)cc(O)c2C(=O)O1,5.29% (inactive),–
NC(=O)c1cc(N2CC2)c([N+](=O)[O-])cc1[N+](=O)[O-],5.78% (inactive),–
COC1=CC=C2[C@H]3Cc4ccc(OC)c5c4[C@@]2(CCN3C)[C@H]1O5,13.9% (inactive),–
[O]=[Cr](=[O])([OH])[O][Cr](=[O])(=[O])[OH],21.1% (inactive) and 18.4% (inactive),–
N[C@@H](CCl)C(=O)O,3.64% (inactive),–
CNc1ccc(C(=O)CC(O)CCC(C)C2OC(=O)CC(O)CC(=O)CC(O)CC(O)CC(O)CC(O)CC3(O)CC(O)C(C(=O)OC)C(CC(O[C@@H]4O[C@H](C)[C@@H](O)[C@H](N)[C@@H]4O)/C=C/C=C/C=C/C=C/C=C/C=C/C=C/C2C)O3)cc1 (stereo not given in full),22.8% (inactive),–
C[C@]12CC[C@H](O)C[C@H]1CC[C@@H]1[C@@H]2CC[C@]2(C)[C@@H](c3ccc(=O)oc3)C[C@H]3O[C@]132,10.6% (inactive),–
CNC(C)C(O)c1ccc(O)cc1 (stereo not given),-4.84% (inactive) and 8.32% (inactive),–
CCCC(C)(COC(N)=O)COC(=O)NC1CC1 (stereo not given),6.87% (inactive),–
C[Se]C[C@H](N)C(=O)O,-6.02% (inactive),–
FC(F)OC(F)(F)C(F)Cl (stereo not given),-4.54% (inactive),–
O=C/C=C/c1ccccc1,4.39% (inactive),–
CCOP(=O)(OCC)O/C(=C/Cl)c1ccc(Cl)cc1Cl,-0.665% (inactive),–
NCC(O)c1cccc(O)c1 (stereo not given),13.2% (inactive),–
[S]=[Sb](=[S])[S][Sb](=[S])=[S],3.55% (inactive),–
Cc1c2ccncc2c(C)c2c1[nH]c1ccccc12,–,1780 nM (active)
CN1CC[C@@]2(C)c3cc(O)ccc3N(C)C12 (stereo not given in full),–,3160 nM (active)
